From PMC4336329 (PLoS ONE, 2015)
Hit rate of the full screen: of about 310,000 compounds, about 14,000 (4.5%) showed an effect of 50% or more. The effect is printed as a negative number. Only a selection was taken, and strong results are over-represented in it overall.

biological target: human ether-à-go-go-related gene (hERG) potassium channel (human, UniProt Q12809); assay: primary screen, population patch clamp on CHO cells stably expressing hERG; higher = less effect of the substance
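Also: peak tail current of the secondary pulse compared with the same well before compound.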

human ether-à-go-go-related gene (hERG) potassium channel, sequence (Q12809 whole entry, looked up): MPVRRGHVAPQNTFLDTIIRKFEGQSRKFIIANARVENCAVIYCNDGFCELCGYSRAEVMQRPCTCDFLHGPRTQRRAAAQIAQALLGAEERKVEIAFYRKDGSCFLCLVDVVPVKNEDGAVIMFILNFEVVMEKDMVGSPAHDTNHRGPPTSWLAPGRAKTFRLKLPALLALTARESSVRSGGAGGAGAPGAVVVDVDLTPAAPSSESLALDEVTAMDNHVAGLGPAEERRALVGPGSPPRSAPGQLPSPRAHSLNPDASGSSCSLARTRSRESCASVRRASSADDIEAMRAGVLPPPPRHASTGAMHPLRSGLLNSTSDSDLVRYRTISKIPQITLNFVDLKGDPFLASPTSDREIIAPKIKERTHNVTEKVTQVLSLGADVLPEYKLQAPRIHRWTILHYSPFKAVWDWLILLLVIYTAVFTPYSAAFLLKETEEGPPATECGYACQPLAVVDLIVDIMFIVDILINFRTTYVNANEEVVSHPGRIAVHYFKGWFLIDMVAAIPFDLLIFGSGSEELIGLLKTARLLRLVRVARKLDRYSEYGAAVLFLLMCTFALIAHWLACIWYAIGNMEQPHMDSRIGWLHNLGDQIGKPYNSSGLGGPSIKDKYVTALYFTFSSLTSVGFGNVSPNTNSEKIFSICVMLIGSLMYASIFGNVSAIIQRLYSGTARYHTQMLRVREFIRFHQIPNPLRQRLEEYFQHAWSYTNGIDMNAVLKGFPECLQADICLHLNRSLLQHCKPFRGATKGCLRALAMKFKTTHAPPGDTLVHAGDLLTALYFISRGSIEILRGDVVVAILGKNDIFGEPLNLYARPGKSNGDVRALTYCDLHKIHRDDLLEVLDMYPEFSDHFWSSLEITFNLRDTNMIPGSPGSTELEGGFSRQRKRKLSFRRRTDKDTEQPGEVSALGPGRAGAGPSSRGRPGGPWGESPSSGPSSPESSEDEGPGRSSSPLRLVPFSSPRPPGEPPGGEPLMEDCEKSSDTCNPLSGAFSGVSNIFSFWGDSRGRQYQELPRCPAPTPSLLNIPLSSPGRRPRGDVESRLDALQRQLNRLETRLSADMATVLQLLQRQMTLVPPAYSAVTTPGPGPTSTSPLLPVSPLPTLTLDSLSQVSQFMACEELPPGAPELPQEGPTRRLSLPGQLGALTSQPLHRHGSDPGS

SMILES | hERG current change (%, negative = inhibition) at 10uM [%]
CCc1c(C)nc2ncnn2c1N1CCCC(C(=O)NCCc2ccccc2)C1 (stereo not shown) | -15.2
O=C(Nc1cccc(-c2ccc(N3CCCCC3)nn2)c1)C(F)(F)F | -8.5
O=C(O)C(=O)O.O=C(c1cccs1)N1CCN(CCCc2ccccc2)CC1 | -64.5
CC1c2[nH]c3ccccc3c2CCN1S(C)(=O)=O (stereo not shown) | 3.54
COc1ccc(-n2nc(C(=O)NCC(=O)NCCCN3CCC(C)CC3)c3ccccc3c2=O)cc1Cl | -74.2
C1CCN(c2nc(N3CCCCC3)nc(N3CCNCC3)n2)CC1 | -7.81
O=c1[nH]c(=S)n(CCC2=CCCCC2)c(O)c1/C=N/N1CCOCC1 | -41.8
CC(=O)c1ccc(NC(=O)C2CCCN(C(=O)c3ccc(Cl)cc3)C2)cc1 (stereo not shown) | -29.7
CC(OC(=O)Cc1c[nH]c2ccccc12)C(=O)Nc1ccccc1F (stereo not shown) | -11.7
CC(C)CNC(=O)CN(c1ccccc1)S(=O)(=O)c1ccccc1[N+](=O)[O-] | 2.38
COc1ccc2oc(-c3ccccc3)c(C(=O)N3CCOCC3)c2c1 | -8.44
COc1ccc(OC)c(-n2c(=S)[nH]c3cc(C(=O)N4CCC(C(N)=O)CC4)ccc3c2=O)c1 | -2.14
CCc1ccc(N(CC)c2ncnc3nc[nH]c23)cc1 | -4.89
COCCN(CCOC)S(=O)(=O)c1ccc(C(=O)Nc2ccncc2)cc1 | -11.6
CCC1CCCCN1CCCNC(=O)CCNC(=O)Cn1cnc2ccccc2c1=O (stereo not shown) | -0.683
CCN(CC)C(=O)CSc1nc2c(sc(=S)n2-c2ccccc2)c(=O)n1Cc1ccco1 | -78.7
COc1ccc(C(=O)CCc2ccc(OC)c(OC)c2)cc1 | -10.3
COc1ccc(OC)c(CN2CCN(CCCc3ccccc3)C(CCO)C2)c1 (stereo not shown) | -68.6
O=C(CSc1ccccc1)N1CCCC(N2CCN(c3ccccc3)CC2)C1 (stereo not shown) | -33.7
CNC(=O)c1c(NC(=O)c2ccc(S(=O)(=O)N3CC(C)OC(C)C3)cc2)sc2c1CCN(C(C)C)C2 (stereo not shown) | -26.9
O=C(N/C(=C\c1ccc(Br)cc1)C(=O)N1CCOCC1)c1ccccc1Cl | -2.31
COc1cc2[nH]c(=O)n(Cc3ccc(C(=O)NC4CCN(Cc5ccccc5)CC4)cc3)c(=O)c2cc1OC | 17.6
Cl.Fc1ccc(C(OCCN2CCN(CCCc3ccccc3)CC2)c2ccc(F)cc2)cc1 | -77.4

SMILES | hERG current change (%, negative = inhibition) at 10uM [%]
O=C(Cn1cnnn1)Nc1cccc(S(=O)(=O)N2CCCCC2)c1 | 18.2
O=C(Nc1nc2ccccc2[nH]1)C1CCN(S(=O)(=O)c2cccs2)CC1 | -0.923
CC(C)N1CCC(N2CCN(Cc3ccc(Oc4ncccn4)cc3)CC2CCO)CC1 (stereo not shown) | 23.9
O=C(CCCCCBr)N1CCC(CC2CC(c3cccc(Br)c3)=NO2)(C(=O)NCC2CCCCC2)CC1 (stereo not shown) | -69
COc1cccc(/C=N/NC(=O)CCNc2n[nH]c(=O)[nH]c2=O)c1OC | 15.9
COc1ccc(Nc2nc(-c3cccc([N+](=O)[O-])c3)nc3ccccc23)cc1 | -5.91
CCCCNC(=O)c1ccc(CS(=O)(=O)c2cccc(C(F)(F)F)c2)o1 | -53.5
CCc1ccccc1NC(=O)COc1ccc2oc(-c3ccc(OC)cc3)cc(=O)c2c1 | 5.29
COc1cc(SC)ccc1C(=O)N(CC(=O)Nc1ccccc1Br)Cc1ccco1 | -10.4
Cc1nc2scc(C)n2c(=O)c1S(=O)(=O)Nc1ccc(F)cc1 | -22.8
CCNC(=S)N/N=C1\CCCCc2ccccc21 | -3.93
C/C(=N\NC(=S)NC(C)C)c1ccc2c(c1)OCCO2 | -63.6
COc1ccc(CCNC(=O)C(=O)NCCCN2CCOCC2)cc1 | 7.99
Cc1ccccc1-n1c(-c2ccoc2)nc2ccccc2c1=O | 6.09
CCN(CC)C(=S)SCC(=O)Nc1cccc(C(F)(F)F)c1 | -10
COc1cc(C2(c3ccc(O)c(OC)c3)C(=O)N(C)c3ccc(C)cc32)ccc1O | -19
CC(C)CCN(C(=S)Nc1cccc(F)c1)C1CCN(C(C)C)CC1 | -42.9
CCc1ccccc1NC1=NCC(=O)N1Cc1ccccc1 | 4.53
O=C(Nc1ccc(Oc2ccccc2)nc1)C1CCN(Cc2ccccc2)CC1 | -54.9
COc1ccccc1NC(=O)CSc1nnc(COc2ccc(Cl)cc2)n1Cc1ccco1 | -12.7
Cc1cccc(OCC(=O)OCC(=O)c2c(N)n(C)c(=O)n(C)c2=O)c1C | -1.84
C=CCc1cccc(CNc2nc3ccccc3n2CCN2CCOCC2)c1O | -6.61
CCOC(=O)C1=C(COC(=O)CCOc2cc(C)ccc2C)NC(=O)NC1C (stereo not shown) | -26.5

SMILES | hERG current change (%, negative = inhibition) at 10uM [%]
COC(=O)CSc1nnc(CNc2ccc(F)cc2)o1 | 14.5
Cc1ccc(S(=O)(=O)NC(=NC2CCCCC2)c2ccc(F)cc2)cc1 | -4.09
CC(C)=CCN1CCN(Cc2cccn2-c2ncccn2)CC1CCO (stereo not shown) | -39.6
CC(=O)Nc1nc(C)c(CCCOc2ccc([N+](=O)[O-])cc2)c(=O)[nH]1 | 0.762
O=C(CCC(=O)Nc1ccccc1)NNC(=O)c1ccco1 | 8.99
Cc1ccc(-c2nc(CS(=O)CC(=O)N3CCN(c4ccc(F)cc4)CC3)c(C)o2)cc1 (stereo not shown) | -42
COc1ccc(C2(O)CN(c3ccccc3)C3=[N+]2CCS3)cc1OC.[Br-] (stereo not shown) | 1.7
COc1ccccc1NC(=O)CC(c1ccc(OC(C)C)cc1)c1ccccc1OC (stereo not shown) | -1.62
O=C(c1ccc(S(=O)(=O)N2CCCCCC2)cc1)N1CCN(Cc2ccccc2)CC1 | -19.5
COc1ccc(CNc2nc3ccccc3n2C)c(O)c1 | 1.38
O=C(CN1C(=O)NC(c2ccccc2)(c2ccccc2)C1=O)NCc1ccccc1 | -31
CCOCCCN(C)C1CCN(C(=O)c2oc3ccccc3c2NC(=O)COc2cccc(C)c2)CC1 | -82.2
O=C(COC(=O)c1cccc(C(=O)OCC(=O)NCc2ccc(F)cc2)n1)NCc1ccc(F)cc1 | -15.5
O=C(CN1C(=O)NC2(CCCC2)C1=O)OCCOc1cccc(Cl)c1 | -7.43
COc1ccc(C(=O)c2cc([N+](=O)[O-])ccc2N2CCOCC2)cc1 | -23.5
CC1CCCN(CCOCCOc2ccccc2-c2ccccc2)C1.O=C(O)C(=O)O (stereo not shown) | -72.9
Cc1cc(NC(=O)CSCC(=O)Nc2cc(Cl)ccc2N2CCN(C)CC2)no1 | -25.7
COc1ccc(Cn2c(O)c(C=NCCN3CCOCC3)c(=O)[nH]c2=O)cc1 | -14.4
Cc1nnc(NC(=O)c2ccccc2Br)s1 | -1.65
Cc1ccccc1Nc1nc(N)nc(CN2CCN(c3ccccn3)CC2)n1 | -66.6
Cc1ccccc1CN1CCN(CCCc2ccccc2)C(CCO)C1 (stereo not shown) | -70
CCOc1ccc(C(CCc2ccccc2)NC(=O)c2ccccc2)cc1OCC (stereo not shown) | -19.1
CN1CCN(c2nc(-c3ccc(Cl)c(Cl)c3)nc3ccccc23)CC1 | 6.63

SMILES | hERG current change (%, negative = inhibition) at 10uM [%]
COc1ccc(NC(=O)c2cn3c(nc4ccccc43)c(C#N)c2C)cc1 | 3.29
CCOCCCn1c(SCC(=O)NCc2ccc3c(c2)OCO3)nc2ccccc2c1=O | -59
CCCc1nc(SCc2ccccc2Cl)n[nH]1 | 10.7
COc1ccc(OC)c(S(=O)(=O)NCC(c2ccc(F)cc2)N2CCN(C)CC2)c1 (stereo not shown) | -33.8
O=C(NCc1cn2ccsc2n1)c1c(F)cccc1Cl | 7.32
CCc1ccc(-c2cc3c(=O)n(CC(=O)NCCCN4CCN(C)CC4)ncn3n2)cc1 | -4.24
COCCn1nnnc1C(c1ccc2ncccc2c1)N1CCN(c2ccccc2F)CC1 (stereo not shown) | -19.4
COc1ccc(-n2c(NCCN(C)C)nc3sc4c(c3c2=O)CCCCC4)cc1 | -72.7
CCc1cccc(NC(=O)COC(=O)c2cc([N+](=O)[O-])ccc2N2CCOCC2)c1 | -7.99
CCc1cc(=O)oc2cc(C)cc(OCC(=O)NCC3CCC(C(=O)O)CC3)c12 (stereo not shown) | 4.34
O=C(Nc1ccccc1)C(=O)Nc1ccc2c(c1)N(C(=O)C1CC1)CCC2 | -5.26
CCC(C)NC(=O)c1ccc(C(=O)c2ccccc2)cc1 (stereo not shown) | 12.7
CCOC(=O)c1c(-c2ccccc2)oc2cc(CN(C)C)c(O)c(CN(C)C)c12 | -41.5
COc1ccc(CCN(C)Cc2c(O)ccc3cc(Br)ccc23)cc1OC | -59.5
N#Cc1c(N(CCO)CCO)nc(N)c2c(N)nc3c(c12)CC(=O)N3CC1CCCO1 (stereo not shown) | 10
CCN1CCN(c2cc(C)c3cc(NC(=O)c4ccc5c(c4)OCO5)ccc3n2)CC1 | -38.6
Cc1cccn2c(=O)c3cc(C(=O)NC4CCCC4)c(=N)n(C4CCCCC4)c3nc12 | -80.7
COc1ccccc1CNC(=O)COc1ccc(C)nc1[N+](=O)[O-] | 18.3
COc1ccc(CN(C(=O)c2cnccn2)C(C(=O)Nc2ccc(F)cc2)c2ccccc2)cc1 (stereo not shown) | -68.2
COc1ccc(S(=O)(=O)NCC(c2ccc(C)cc2)N2CCN(C)CC2)cc1OC (stereo not shown) | -25.6
O=C(NN=C1CCCCCCCCCCC1)c1cccnc1 | 19.8
CCOC(=O)C1(Cc2cccc(OC)c2)CCN(Cc2ccccc2OC)CC1 | -51.3
